# Tests used:
# [1] = molecular target: Protein kinase C gamma type (Homo sapiens) (UniProt P05129); settings: at 1 µM;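 note: each value is an averaged percent inhibition of the enzyme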
# [2] = molecular target: T1, Protein kinase C iota type (Homo sapiens) (UniProt P41743); settings: at 0.1 µM
# T1 sequence (whole entry): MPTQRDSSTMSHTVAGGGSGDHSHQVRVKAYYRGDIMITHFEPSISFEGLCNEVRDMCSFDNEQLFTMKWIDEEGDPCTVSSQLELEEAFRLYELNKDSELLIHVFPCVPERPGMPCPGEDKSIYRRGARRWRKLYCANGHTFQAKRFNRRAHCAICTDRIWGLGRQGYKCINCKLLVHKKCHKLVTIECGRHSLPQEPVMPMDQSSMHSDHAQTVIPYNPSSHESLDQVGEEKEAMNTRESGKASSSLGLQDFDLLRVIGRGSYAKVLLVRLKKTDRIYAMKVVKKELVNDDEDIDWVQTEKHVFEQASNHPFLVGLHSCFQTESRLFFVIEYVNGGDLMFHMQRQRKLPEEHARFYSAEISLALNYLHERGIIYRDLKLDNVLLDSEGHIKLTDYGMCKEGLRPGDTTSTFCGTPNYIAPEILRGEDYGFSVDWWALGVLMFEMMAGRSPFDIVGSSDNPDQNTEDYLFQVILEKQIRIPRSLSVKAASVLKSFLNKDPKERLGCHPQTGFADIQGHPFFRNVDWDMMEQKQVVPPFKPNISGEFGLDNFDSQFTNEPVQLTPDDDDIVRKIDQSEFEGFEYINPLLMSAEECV
# [3] = molecular target: T1, Protein kinase C iota type (Homo sapiens); settings: at 1 µM
# [4] = molecular target: Protein kinase C theta type (Homo sapiens) (UniProt Q04759); settings: at 0.1 µM
# Protein kinase C theta type (Homo sapiens), sequence (Q04759 whole entry, looked up): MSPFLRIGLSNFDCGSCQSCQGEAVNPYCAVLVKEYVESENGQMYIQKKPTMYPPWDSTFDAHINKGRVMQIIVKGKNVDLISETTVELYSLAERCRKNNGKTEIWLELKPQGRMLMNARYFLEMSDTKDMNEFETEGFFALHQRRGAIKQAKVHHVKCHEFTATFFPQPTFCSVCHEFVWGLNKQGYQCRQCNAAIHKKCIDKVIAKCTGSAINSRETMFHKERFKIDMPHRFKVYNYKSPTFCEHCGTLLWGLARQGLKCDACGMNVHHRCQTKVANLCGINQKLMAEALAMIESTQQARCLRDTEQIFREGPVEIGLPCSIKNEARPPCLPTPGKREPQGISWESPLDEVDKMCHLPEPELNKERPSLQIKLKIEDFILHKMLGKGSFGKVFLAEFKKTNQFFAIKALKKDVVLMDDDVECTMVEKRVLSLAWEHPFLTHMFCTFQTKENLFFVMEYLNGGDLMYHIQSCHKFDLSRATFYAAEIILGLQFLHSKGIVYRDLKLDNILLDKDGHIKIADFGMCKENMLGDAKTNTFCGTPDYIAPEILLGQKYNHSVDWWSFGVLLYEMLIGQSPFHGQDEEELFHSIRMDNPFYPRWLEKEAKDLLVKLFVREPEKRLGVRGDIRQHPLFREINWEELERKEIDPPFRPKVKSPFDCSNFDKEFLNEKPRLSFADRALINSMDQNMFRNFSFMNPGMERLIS
# [5] = molecular target: Protein kinase C theta type (Homo sapiens) (UniProt Q04759); settings: at 1 µM
# [6] = molecular target: Protein kinase C beta type (Homo sapiens) (UniProt P05771); settings: at 0.1 µM
# Protein kinase C beta type (Homo sapiens), sequence (P05771 2-671 limits assumed): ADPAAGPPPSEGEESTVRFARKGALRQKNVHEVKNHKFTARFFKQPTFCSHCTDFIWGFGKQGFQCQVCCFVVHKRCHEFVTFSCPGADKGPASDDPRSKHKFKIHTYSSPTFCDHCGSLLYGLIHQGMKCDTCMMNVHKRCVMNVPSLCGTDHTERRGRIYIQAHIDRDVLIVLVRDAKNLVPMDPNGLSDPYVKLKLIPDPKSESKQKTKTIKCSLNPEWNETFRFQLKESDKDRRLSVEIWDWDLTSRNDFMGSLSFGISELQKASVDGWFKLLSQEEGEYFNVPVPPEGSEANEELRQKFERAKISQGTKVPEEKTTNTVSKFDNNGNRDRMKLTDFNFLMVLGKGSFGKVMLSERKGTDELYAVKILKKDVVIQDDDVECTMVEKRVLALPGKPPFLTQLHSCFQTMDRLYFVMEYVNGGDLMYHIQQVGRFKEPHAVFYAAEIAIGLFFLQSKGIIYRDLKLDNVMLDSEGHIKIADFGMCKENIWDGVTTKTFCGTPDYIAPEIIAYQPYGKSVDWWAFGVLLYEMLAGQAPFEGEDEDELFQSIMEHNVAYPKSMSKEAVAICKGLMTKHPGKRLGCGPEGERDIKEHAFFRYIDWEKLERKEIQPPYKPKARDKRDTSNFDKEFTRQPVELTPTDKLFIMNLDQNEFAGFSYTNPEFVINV
# [7] = molecular target: Protein kinase C beta type (Homo sapiens) (UniProt P05771); settings: at 1 µM
# [8] = molecular target: T2, Serine/threonine-protein kinase D1 (Homo sapiens) (UniProt Q15139); settings: at 0.1 µM
# T2 sequence (whole entry): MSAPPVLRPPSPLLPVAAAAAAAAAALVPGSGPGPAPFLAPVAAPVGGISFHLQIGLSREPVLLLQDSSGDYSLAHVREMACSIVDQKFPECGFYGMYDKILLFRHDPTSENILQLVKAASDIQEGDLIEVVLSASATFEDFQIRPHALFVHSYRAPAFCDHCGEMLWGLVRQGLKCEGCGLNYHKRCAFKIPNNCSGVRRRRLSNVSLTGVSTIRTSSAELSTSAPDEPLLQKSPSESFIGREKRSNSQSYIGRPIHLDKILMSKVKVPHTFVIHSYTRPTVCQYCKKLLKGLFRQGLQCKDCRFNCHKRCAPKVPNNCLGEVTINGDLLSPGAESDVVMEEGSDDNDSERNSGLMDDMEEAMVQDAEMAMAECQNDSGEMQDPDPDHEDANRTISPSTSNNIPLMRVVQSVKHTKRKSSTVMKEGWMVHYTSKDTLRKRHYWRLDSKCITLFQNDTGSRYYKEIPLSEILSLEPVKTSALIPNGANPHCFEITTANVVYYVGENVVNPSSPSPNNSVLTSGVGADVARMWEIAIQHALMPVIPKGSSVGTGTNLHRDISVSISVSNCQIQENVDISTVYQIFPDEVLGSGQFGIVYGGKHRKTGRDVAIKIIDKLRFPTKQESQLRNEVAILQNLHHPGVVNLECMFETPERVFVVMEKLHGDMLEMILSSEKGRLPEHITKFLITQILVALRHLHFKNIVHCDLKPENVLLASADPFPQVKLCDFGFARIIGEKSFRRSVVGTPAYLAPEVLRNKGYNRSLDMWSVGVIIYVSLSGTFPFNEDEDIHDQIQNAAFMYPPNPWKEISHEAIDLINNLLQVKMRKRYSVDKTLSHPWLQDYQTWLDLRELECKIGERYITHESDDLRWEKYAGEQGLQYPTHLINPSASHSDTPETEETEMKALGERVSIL
# [9] = molecular target: T2, Serine/threonine-protein kinase D1 (Homo sapiens); settings: at 1 µM
# [10] = molecular target: T3, Serine/threonine-protein kinase D2 (Homo sapiens) (UniProt Q9BZL6); settings: at 0.1 µM
# T3 sequence (whole entry): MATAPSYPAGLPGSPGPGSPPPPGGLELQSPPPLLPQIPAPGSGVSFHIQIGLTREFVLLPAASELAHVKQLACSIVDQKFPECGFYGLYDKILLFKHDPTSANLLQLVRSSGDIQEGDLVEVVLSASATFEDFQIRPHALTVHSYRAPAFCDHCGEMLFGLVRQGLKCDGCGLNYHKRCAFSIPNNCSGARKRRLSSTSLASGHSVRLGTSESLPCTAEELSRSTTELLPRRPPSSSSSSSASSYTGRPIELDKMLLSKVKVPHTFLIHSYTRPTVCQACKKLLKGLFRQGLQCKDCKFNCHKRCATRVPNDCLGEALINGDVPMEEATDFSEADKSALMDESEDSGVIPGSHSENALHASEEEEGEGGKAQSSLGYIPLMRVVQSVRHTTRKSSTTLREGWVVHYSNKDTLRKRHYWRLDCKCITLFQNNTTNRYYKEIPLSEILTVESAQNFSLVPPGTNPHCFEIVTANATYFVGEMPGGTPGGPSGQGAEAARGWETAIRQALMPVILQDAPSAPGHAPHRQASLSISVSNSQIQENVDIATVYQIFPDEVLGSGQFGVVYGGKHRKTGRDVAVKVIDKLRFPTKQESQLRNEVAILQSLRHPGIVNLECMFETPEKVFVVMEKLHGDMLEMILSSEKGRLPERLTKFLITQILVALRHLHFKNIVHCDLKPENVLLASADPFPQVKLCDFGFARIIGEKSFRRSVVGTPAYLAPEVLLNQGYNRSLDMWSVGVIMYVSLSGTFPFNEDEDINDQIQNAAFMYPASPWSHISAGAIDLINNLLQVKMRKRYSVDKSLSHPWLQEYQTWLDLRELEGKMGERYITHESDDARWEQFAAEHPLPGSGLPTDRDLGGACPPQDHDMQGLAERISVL
# [11] = molecular target: T3, Serine/threonine-protein kinase D2 (Homo sapiens); settings: at 1 µM
# [12] = molecular target: T4, Serine/threonine-protein kinase D3 (Homo sapiens) (UniProt O94806); settings: at 0.1 µM
# T4 sequence (whole entry): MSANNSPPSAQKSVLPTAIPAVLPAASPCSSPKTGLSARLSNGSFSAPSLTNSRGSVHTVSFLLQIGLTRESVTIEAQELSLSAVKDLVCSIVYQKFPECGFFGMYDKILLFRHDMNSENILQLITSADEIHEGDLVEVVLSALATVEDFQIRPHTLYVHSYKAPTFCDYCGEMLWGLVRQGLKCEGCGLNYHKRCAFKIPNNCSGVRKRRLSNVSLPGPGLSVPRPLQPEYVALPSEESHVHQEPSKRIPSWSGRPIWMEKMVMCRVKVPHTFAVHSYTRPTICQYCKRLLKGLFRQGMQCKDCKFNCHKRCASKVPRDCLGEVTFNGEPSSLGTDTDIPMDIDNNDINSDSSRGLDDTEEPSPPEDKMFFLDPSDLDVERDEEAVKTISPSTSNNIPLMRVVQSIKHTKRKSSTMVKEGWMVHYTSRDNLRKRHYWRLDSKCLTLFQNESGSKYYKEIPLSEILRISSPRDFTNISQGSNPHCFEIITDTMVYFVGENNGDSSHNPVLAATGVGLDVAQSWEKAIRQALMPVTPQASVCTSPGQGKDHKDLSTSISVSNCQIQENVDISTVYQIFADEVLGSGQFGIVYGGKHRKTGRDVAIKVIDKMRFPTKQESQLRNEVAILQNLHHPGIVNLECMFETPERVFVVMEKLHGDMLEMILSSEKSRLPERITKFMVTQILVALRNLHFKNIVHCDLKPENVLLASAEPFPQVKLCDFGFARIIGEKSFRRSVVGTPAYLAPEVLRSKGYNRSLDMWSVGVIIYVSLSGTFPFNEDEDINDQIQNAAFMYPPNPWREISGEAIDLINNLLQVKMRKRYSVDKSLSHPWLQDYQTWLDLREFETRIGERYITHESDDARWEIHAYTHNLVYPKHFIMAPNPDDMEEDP
# [13] = molecular target: T4, Serine/threonine-protein kinase D3 (Homo sapiens); settings: at 1 µM
# [14] = molecular target: T5, cGMP-dependent protein kinase 1 (Homo sapiens) (UniProt Q13976); settings: at 0.1 µM
# T5 sequence (whole entry): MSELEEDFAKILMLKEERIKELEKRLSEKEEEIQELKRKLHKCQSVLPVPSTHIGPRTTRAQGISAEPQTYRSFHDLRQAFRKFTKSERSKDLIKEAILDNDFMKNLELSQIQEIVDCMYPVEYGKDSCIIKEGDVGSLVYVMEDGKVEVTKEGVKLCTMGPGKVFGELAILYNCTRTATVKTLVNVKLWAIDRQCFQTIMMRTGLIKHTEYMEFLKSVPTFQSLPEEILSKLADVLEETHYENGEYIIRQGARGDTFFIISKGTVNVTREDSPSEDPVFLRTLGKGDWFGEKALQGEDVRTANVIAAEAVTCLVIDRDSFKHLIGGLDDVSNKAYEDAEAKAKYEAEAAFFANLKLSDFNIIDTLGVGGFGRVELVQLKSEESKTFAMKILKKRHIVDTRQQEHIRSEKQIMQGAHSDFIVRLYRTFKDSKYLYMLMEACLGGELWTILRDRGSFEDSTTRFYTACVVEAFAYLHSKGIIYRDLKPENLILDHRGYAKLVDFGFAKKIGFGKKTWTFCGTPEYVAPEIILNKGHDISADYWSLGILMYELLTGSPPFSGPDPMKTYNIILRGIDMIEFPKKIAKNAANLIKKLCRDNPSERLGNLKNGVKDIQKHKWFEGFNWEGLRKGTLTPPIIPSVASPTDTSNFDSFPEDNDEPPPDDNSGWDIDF
# [15] = molecular target: T5, cGMP-dependent protein kinase 1 (Homo sapiens); settings: at 1 µM
# [16] = molecular target: T6, cGMP-dependent protein kinase 2 (Homo sapiens) (UniProt Q13237); settings: at 0.1 µM
# T6 sequence (whole entry): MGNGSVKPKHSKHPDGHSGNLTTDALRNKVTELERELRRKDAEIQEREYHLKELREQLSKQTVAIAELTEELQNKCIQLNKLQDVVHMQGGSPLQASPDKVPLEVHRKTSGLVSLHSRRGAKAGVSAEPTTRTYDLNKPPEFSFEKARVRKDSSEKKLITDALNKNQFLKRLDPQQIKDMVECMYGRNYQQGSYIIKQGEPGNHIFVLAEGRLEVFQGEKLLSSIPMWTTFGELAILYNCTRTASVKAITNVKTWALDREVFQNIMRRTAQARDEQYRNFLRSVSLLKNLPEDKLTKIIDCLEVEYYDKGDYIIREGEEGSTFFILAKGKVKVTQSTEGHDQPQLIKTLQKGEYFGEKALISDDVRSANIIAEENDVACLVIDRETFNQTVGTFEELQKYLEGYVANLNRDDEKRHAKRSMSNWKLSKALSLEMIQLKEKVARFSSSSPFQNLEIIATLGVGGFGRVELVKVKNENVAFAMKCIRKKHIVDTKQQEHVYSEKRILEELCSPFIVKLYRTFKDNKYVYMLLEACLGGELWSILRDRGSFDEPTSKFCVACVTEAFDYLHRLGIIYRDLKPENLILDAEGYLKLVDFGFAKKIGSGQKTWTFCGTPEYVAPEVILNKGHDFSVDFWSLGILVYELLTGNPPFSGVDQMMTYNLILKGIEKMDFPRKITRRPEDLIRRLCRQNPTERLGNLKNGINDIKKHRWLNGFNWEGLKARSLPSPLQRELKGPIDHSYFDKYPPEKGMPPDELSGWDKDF
# [17] = molecular target: T6, cGMP-dependent protein kinase 2 (Homo sapiens); settings: at 1 µM
# [18] = molecular target: T7, cAMP-dependent protein kinase catalytic subunit PRKX (Homo sapiens) (UniProt P51817); settings: at 0.1 µM
# T7 sequence (whole entry): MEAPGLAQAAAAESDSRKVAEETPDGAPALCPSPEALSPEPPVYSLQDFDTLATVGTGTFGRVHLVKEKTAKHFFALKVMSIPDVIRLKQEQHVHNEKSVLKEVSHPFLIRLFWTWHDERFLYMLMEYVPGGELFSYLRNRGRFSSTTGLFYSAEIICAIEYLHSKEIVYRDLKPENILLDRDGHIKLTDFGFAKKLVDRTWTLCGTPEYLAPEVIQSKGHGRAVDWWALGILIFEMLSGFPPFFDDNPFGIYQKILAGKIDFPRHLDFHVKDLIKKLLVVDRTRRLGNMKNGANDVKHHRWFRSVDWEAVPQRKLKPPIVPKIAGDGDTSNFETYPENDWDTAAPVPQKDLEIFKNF
# [19] = molecular target: T7, cAMP-dependent protein kinase catalytic subunit PRKX (Homo sapiens); settings: at 1 µM
# [20] = molecular target: Rho-associated protein kinase 1 (Homo sapiens) (UniProt Q13464); settings: at 0.1 µM;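 note: values are mean percent inhibition of ROCK1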
# Rho-associated protein kinase 1 (Homo sapiens), sequence (Q13464 2-1354 limits assumed): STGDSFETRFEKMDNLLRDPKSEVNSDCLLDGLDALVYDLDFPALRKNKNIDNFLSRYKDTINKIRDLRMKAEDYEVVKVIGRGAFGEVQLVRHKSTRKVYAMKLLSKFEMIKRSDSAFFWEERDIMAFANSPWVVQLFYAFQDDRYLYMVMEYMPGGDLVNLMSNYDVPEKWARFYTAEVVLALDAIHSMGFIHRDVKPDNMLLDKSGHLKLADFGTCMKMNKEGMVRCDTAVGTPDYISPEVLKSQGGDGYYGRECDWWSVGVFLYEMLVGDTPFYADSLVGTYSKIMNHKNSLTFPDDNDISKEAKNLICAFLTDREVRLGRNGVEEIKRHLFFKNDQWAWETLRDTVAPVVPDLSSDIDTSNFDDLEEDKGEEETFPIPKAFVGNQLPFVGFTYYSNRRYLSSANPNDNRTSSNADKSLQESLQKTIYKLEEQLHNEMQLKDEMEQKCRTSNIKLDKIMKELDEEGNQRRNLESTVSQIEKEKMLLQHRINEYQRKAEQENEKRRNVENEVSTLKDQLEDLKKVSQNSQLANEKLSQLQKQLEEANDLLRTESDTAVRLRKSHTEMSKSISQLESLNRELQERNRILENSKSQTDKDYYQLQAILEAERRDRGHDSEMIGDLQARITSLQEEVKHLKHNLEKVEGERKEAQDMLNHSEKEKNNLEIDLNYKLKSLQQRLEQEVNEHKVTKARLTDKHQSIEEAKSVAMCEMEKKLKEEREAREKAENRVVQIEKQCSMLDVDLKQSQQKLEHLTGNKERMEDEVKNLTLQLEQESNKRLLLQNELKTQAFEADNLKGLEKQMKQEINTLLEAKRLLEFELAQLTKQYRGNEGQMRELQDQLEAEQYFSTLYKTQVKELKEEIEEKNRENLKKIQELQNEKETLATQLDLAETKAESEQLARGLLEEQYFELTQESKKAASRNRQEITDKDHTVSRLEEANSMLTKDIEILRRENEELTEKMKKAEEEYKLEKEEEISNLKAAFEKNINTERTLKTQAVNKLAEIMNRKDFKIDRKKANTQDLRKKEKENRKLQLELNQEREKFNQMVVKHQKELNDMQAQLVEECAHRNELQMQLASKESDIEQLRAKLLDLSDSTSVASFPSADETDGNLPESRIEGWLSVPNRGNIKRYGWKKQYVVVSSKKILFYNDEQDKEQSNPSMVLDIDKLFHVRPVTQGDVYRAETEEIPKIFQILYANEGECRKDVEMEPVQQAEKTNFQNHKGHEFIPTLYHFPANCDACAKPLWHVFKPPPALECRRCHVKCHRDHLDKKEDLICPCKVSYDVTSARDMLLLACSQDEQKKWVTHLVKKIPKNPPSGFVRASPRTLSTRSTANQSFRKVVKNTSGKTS
Compound,inhibition [1],inhibition [2],inhibition [3],inhibition [4],inhibition [5],inhibition [6],inhibition [7],inhibition [8],inhibition [9],inhibition [10],inhibition [11],inhibition [12],inhibition [13],inhibition [14],inhibition [15],inhibition [16],inhibition [17],inhibition [18],inhibition [19],inhibition [20]
CS(=O)(=O)Nc1cccc(-c2ccc3c(NC(=O)C4CC4)n[nH]c3c2)c1,1.59%,0.49%,0.91%,-0.5%,-0.76%,-0.25%,0.61%,0.96%,2.34%,2.1%,3.59%,1.24%,2.48%,-0.41%,1.73%,1.34%,2.16%,0.39%,-0.61%,0.24%
NS(=O)(=O)c1ccc(-c2cc3ccncc3cc2OCc2ccccc2)cc1,4.49%,0.19%,0.28%,1.18%,2.98%,0.66%,1.74%,2.19%,2.75%,2.47%,4.54%,2.31%,2.51%,0.96%,4.78%,1.8%,3.35%,0.85%,1.52%,0.19%
Cc1cc(O)cc(C)c1/C=C/c1cncc(C(=O)N(C)C)c1,4.07%,0.51%,1.32%,0.96%,0.78%,0.19%,3%,1.61%,2.79%,-2.38%,2.05%,6.37%,3%,2.65%,3.73%,1.74%,3.78%,1.77%,0.5%,0.55%
COc1cc2ncnc(Nc3ccc(C)c(O)c3)c2cc1OC,7.37%,3.5%,1.78%,3.41%,5.28%,2.8%,5.81%,4.73%,9.92%,5.41%,10.5%,5.98%,8.58%,3.2%,3.61%,2.18%,3.65%,2.05%,2.06%,0.48%
